Assay results taken from the supplement of paper PMC11732987, “Enantioselective OTUD7B fragment discovery through chemoproteomics screening and high-throughput optimisation” (Communications Chemistry, 2025).

Columns and labels:
Assay in all cases: log2 ratio of Biotin-Ahx-Ub-VS probe labelling (fragment/DMSO); higher = less target engagement (more negative = stronger competition), active = hit call of the paper (q ≤ 0.05, log2 ratio ≤ -1)
Settings in all cases: compound concentration: 200 uM; treatment time: 3 h
USP19 = target: T1, USP19 (UniProt O94966)
T1 sequence (whole entry): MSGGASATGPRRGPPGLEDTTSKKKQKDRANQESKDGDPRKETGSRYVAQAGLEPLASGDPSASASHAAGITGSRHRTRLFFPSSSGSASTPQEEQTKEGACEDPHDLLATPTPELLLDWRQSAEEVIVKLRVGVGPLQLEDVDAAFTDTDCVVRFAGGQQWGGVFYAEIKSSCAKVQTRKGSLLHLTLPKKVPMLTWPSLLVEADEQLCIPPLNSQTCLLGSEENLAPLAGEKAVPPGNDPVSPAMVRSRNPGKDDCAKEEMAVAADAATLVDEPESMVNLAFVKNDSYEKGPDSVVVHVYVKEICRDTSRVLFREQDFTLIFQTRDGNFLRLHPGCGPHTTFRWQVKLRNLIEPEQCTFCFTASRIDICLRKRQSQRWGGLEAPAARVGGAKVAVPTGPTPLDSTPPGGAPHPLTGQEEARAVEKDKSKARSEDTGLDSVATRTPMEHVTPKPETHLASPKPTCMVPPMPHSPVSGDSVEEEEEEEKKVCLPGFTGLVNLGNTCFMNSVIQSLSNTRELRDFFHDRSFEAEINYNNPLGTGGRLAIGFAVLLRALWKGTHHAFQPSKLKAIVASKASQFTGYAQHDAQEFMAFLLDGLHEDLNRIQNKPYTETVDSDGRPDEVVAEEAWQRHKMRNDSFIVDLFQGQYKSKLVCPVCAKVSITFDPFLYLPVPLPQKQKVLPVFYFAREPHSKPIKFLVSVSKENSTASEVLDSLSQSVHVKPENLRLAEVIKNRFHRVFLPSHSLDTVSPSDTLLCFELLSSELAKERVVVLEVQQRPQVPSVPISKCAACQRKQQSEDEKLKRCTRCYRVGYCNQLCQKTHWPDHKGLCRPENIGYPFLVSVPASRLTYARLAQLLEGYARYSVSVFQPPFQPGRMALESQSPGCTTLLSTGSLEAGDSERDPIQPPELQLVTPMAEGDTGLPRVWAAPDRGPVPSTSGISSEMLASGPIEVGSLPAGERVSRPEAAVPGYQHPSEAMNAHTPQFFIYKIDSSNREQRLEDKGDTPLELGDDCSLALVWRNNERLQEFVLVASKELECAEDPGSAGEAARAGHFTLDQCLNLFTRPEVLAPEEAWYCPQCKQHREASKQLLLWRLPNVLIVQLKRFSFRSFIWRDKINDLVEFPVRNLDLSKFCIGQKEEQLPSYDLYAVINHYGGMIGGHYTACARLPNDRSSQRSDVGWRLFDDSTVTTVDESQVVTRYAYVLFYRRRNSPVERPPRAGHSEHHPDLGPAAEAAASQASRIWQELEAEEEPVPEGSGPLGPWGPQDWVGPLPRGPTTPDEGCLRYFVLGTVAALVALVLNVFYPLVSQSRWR
Procedure, shortened: (§1)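 Triplicate samples of HEK293T lysate, 495 µg each, received fragment at 200 µM or vehicle for 3 h, followed by Biotin-Ahx-Ub-VS (0.5 µM final) for 1 h. After NeutrAvidin enrichment of labelled DUBs and LysC/trypsin digestion, peptides were run by diaPASEF LC-MS/MS. The values are average log2 fragment/vehicle ratios from global-median-normalised Spectronaut label-free quantities, tested by unpaired t-test on proteins having ≥2 unique peptides.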

USP22 = target: T2, USP22 (UniProt Q9UPT9)
T2 sequence (whole entry): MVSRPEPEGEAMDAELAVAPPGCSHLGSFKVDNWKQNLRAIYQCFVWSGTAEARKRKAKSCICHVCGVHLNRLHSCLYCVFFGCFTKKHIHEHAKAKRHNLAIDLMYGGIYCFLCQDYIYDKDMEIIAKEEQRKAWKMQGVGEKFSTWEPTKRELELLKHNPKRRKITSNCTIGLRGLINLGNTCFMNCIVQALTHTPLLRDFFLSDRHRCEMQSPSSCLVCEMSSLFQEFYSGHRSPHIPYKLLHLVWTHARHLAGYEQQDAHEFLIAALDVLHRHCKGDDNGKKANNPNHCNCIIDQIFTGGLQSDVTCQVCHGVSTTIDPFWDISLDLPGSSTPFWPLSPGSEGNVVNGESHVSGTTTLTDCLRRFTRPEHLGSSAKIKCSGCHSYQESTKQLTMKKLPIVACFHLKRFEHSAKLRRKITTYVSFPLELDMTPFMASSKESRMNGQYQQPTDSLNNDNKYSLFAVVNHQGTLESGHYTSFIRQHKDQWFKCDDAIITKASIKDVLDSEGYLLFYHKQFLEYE
Procedure, shortened: as §1

USP24 = USP24 (UniProt Q9UPU5)
Procedure, shortened: as §1

USP25 = target: T3, USP25 (UniProt Q9UHP3)
T3 sequence (whole entry): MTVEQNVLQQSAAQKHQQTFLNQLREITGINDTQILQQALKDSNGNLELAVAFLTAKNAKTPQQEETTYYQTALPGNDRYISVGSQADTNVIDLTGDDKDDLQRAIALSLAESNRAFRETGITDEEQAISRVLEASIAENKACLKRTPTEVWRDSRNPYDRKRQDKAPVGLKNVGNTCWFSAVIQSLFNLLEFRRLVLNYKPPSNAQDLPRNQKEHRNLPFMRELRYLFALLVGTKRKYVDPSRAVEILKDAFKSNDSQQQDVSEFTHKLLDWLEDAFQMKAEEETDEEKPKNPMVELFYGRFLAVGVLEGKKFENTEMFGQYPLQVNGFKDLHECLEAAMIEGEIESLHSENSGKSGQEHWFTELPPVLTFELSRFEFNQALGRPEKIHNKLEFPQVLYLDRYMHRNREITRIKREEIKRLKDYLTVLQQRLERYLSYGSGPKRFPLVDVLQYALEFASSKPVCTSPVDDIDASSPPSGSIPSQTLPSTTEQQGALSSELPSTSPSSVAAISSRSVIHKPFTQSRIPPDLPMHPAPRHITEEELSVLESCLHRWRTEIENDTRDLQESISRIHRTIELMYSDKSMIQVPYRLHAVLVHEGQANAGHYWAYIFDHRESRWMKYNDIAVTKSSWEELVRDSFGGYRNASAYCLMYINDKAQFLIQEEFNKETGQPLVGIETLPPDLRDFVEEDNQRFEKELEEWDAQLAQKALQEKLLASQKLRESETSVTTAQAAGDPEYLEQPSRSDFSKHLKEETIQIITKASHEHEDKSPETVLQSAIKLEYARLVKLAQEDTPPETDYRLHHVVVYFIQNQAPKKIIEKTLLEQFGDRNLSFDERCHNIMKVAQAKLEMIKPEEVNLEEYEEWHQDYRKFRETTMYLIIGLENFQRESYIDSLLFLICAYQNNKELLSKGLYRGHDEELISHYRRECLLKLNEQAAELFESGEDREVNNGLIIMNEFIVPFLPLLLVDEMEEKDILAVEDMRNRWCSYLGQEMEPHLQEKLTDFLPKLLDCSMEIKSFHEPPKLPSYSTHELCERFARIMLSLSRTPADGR
Procedure, shortened: as §1

USP28 = target: T4, USP28 (UniProt Q96RU2)
T4 sequence (whole entry): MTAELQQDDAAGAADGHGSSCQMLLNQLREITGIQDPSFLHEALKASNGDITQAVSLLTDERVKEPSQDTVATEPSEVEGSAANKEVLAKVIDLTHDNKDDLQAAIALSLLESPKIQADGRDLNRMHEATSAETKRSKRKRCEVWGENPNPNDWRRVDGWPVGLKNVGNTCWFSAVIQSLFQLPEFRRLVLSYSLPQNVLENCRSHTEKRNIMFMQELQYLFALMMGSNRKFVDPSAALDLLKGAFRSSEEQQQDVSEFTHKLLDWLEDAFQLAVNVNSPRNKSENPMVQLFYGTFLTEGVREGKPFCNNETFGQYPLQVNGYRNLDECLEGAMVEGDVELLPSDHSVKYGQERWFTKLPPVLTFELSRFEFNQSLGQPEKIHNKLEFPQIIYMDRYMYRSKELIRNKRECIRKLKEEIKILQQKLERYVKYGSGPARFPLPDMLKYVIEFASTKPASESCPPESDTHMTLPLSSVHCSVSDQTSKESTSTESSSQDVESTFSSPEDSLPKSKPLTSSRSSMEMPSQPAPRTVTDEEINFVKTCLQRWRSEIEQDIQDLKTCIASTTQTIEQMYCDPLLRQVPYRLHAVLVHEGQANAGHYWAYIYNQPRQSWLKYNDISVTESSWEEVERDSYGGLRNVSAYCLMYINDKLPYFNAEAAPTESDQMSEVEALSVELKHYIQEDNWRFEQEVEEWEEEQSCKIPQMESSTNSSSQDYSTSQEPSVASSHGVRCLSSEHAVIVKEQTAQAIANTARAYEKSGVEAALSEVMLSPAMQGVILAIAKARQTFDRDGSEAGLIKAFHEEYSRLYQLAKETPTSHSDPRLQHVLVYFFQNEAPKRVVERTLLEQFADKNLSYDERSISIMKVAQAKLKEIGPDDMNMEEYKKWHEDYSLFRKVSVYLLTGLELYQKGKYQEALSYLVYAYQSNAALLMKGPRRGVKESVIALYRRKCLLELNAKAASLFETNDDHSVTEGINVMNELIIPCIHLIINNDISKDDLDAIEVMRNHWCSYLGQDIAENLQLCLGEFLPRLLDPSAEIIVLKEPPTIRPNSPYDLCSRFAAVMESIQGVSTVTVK
Procedure, shortened: as §1

Measured: log2 ratio of Biotin-Ahx-Ub-VS probe labelling

Chain of USP24 (Q9UPU5 whole entry): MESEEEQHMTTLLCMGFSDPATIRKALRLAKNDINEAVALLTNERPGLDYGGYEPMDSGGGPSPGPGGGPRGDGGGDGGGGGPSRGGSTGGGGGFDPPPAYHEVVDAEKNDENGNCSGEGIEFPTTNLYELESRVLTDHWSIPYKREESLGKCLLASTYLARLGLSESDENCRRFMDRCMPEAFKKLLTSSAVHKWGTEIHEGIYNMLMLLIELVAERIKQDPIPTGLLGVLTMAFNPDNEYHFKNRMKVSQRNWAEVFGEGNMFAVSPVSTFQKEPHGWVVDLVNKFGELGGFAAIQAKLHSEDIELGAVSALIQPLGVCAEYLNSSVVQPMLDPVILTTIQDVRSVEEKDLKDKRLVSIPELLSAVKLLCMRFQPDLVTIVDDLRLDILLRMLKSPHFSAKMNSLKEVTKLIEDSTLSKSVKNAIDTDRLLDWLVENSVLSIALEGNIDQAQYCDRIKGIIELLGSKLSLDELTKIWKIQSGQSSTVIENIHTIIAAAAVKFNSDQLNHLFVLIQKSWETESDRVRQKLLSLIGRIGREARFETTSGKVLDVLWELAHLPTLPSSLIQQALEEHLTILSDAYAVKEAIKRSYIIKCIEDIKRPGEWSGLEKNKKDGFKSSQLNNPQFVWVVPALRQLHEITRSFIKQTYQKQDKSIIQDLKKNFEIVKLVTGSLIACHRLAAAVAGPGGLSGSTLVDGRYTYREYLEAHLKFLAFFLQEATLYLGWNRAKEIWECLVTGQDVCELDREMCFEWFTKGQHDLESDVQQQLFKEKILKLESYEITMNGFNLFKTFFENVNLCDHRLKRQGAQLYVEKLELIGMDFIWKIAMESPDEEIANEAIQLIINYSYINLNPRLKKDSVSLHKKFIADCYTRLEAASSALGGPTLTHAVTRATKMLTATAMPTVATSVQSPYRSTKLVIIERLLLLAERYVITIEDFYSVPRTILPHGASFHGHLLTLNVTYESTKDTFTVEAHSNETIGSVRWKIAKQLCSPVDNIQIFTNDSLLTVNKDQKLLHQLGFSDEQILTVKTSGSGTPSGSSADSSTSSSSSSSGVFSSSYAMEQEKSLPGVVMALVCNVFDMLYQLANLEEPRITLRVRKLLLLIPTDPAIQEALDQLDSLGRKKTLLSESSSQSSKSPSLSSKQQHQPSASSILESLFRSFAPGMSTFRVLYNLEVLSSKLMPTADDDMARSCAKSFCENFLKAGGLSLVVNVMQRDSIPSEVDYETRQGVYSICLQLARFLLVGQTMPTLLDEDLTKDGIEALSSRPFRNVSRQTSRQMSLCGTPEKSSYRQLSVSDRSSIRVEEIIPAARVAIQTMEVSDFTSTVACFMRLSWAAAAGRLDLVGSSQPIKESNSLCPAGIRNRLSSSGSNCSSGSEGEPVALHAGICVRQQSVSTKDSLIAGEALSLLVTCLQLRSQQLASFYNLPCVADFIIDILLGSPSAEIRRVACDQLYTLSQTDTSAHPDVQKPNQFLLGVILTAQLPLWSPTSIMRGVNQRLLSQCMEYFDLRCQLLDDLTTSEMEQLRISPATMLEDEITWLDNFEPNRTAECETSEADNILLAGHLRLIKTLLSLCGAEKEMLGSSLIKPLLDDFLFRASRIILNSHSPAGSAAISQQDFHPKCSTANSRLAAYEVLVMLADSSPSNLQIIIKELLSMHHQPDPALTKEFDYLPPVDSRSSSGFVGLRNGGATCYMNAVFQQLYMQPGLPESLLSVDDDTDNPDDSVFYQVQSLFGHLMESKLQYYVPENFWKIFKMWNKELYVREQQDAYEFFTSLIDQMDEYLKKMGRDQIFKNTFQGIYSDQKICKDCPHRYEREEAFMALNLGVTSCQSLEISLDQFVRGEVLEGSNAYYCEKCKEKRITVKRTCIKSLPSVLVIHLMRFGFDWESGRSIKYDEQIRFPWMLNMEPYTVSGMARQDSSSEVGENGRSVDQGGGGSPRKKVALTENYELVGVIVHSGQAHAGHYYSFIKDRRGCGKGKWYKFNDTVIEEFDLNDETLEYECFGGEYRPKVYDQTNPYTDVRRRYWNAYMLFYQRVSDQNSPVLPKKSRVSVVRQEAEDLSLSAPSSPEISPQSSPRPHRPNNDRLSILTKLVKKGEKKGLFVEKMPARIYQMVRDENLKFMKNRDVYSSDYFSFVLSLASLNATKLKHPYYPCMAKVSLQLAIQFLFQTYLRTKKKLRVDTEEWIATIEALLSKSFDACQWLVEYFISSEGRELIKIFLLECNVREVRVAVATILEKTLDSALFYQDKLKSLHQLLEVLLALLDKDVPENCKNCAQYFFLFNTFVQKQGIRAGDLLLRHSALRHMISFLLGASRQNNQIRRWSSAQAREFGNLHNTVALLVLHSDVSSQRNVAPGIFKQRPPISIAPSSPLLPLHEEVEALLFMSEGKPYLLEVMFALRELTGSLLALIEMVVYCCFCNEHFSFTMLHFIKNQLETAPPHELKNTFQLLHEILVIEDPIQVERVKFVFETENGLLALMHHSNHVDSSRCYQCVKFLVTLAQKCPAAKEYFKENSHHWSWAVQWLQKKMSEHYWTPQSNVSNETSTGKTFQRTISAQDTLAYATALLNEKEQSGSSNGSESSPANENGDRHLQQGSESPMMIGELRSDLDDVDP

CC(=O)C1CCCCN1C(=O)CCl (stereo not given)
inactive: USP19 -0.14 | USP22 0.0806 | USP24 0.0726 | USP25 0.106 | USP28 -0.2
